Most compounds without a hit are left out; they make up all but 3.6% or so of the library.
A3G deaminase: APOBEC3G (human) deaminase inhibition | Q9HC16 | recombinant A3G, ssDNA deamination FAM/TAMRA fluorescence | inhibition, % at 20 µM | 330,000 tested, 0.28% active;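 active = inhibition of at least 40% at 20 µM, with no more than 30% in the related APOBEC3A deaminase screen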
Target sequence (Q9HC16 whole entry, looked up): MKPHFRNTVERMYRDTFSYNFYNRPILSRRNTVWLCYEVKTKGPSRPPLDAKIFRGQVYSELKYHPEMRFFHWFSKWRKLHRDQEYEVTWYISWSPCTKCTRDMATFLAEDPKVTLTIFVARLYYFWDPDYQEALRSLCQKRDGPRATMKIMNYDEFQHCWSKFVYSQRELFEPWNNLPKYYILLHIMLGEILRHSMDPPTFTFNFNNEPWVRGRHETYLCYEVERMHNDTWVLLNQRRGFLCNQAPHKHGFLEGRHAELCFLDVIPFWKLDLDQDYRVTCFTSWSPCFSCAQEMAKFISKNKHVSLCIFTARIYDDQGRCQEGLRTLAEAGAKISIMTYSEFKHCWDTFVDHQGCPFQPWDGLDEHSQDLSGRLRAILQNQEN
PHOSPHO1 inh: blocks human PHOSPHO1 phosphatase activity; inhibition, % at 13.3 µM; recombinant PHOSPHO1, absorbance phosphatase assay; 290,000 tested, 1.1% active; Q8TCT1; AID 1565; in the data active = inhibition above about 60%
Target sequence (Q8TCT1 whole entry, looked up): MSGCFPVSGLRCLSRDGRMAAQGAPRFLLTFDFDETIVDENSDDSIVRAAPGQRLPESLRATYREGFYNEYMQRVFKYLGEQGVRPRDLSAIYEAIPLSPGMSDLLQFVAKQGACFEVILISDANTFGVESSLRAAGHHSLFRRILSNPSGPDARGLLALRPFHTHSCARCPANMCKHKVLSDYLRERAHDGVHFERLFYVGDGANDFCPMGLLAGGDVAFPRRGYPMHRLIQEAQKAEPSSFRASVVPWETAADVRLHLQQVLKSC
MITF act: increases MITF-driven TRPM1 promoter luciferase signal; SK-MEL-5 TRPM1-promoter luciferase, 24 h; % of positive control, neutral wells = 0; activation, % at 12.5 µM; 300,000 tested, 0.75% active;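 active = mean activation of at least 80% with every replicate also reaching 80%; inconclusive = mean reaches 80% but some replicate falls short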
Wnt bcat act: Wnt/beta-catenin pathway activation. 300,000 tested, 1.2% active. activation, % at 9.35 µM. Wnt/beta-catenin reporter cell assay, activator, plate reader; in the data active = activation above about 30%, passing the limit was not always enough; inconclusive = no clear call, values can overlap the other calls
A3A deaminase: blocks human APOBEC3A ssDNA deamination; P31941; recombinant A3A, FAM/TAMRA ssDNA deamination fluorescence; inhibition, % at 20 µM; 330,000 tested, 0.41% active; AID 493011;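 active = at least 40% inhibition at 20 µM here, with at most 30% in a related deaminase screen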
esBAF inh: blocks esBAF chromatin remodeling in mouse ES cells; Bmi1-luciferase knock-in reporter, 24 h; 100% = twice the neutral-well signal; reporter increase, % at 12.5 µM; 350,000 tested, 2% active; in the data active = activation above about 40%; inconclusive = no clear call, values can overlap the other calls;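 also: a rise in the Bmi1 reporter signal indicates esBAF inhibition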
Numbers stand for hits; – = inactive; ? = inconclusive; · = no result given.

SMILES	A3G deaminase	PHOSPHO1 inh	MITF act	Wnt bcat act	A3A deaminase	esBAF inh
O=C(c1cc(COc2ccc(F)cc2Cl)on1)N1CC2C[C@@H]3CC1C[C@H](C2)C3	–	–	–	–	–	59
CN(C)C(=O)c1cccc(-c2ccc3c(c2)[C@@H]2[C@@H](CCN2C(=O)c2cccc(F)c2)[C@H](CO)N3C)c1	·	·	·	·	·	–
CC(=O)c1ccc(OCc2cc(C(=O)N3CC[C@@H]4CCCC[C@H]4C3)no2)cc1	–	–	–	37	–	69
CCOC(=O)c1sc(NC(=O)CCN2CCN(C)CC2)c(C(=O)OCC)c1C	–	–	–	–	–	–
C[C@H]1CCCCO[C@@H](CN(C)C(=O)Nc2ccc(C(F)(F)F)cc2)[C@@H](C)CN([C@@H](C)CO)C(=O)c2cc(NC(=O)c3ccccc3)ccc2O1	·	·	·	·	·	–
CS/C(N)=N/N=C/c1cc(C)ccc1O	–	–	?	88.1	–	·
CCOC(=O)c1nn(-c2ccc3c(c2)OCO3)cc1O	–	·	90	·	–	·
CC(C)(C)C(=O)O/N=C(\N)c1ccc(-c2csnn2)cc1	–	–	106.4	53.2	–	84.2
CO[C@@H]1CN(C)C(=O)c2ccc(NS(=O)(=O)CC(F)(F)F)cc2OC[C@@H](C)N(C(=O)NC(C)C)C[C@H]1C	·	·	·	·	·	–
COCC1CCN(C(=O)c2cc(COc3ccc(F)cc3Cl)on2)C1 (stereo not given)	·	·	·	–	·	·
Nc1ccccc1SCc1ccccc1Cl	–	–	·	–	–	·
O=C(CSc1cn(Cc2ccccc2)c2ccccc12)Nc1nccs1	–	–	·	52.6	–	73.4
Cc1cccc(NC(=O)CCSc2ccccc2)c1C	–	–	–	52	–	·
COc1ccc(C(=O)CC(=O)c2ccccc2)cc1	–	·	·	82.6	–	70.1
CCCN(C)C[C@H]1OCCCC[C@H](C)Oc2ccc(NC(=O)Cc3ccccc3)cc2C(=O)N([C@H](C)CO)C[C@H]1C	·	·	·	·	·	–
O=C(Nc1cccc(Cl)c1)N[C@@H]1CC[C@@H](CCNC(=O)C2CC2)O[C@@H]1CO	·	·	·	·	·	–
C/C(=N\Nc1nc2c(s1)CCCC2)c1ccccc1	–	–	–	–	–	47
CCN1CCN(c2ccc(S(=O)(=O)N3CCCCC3)cc2NC(=O)c2ccc(C)c(C)c2)CC1	·	·	–	–	·	–
CCN1CCN(c2ncnc3c2cnn3-c2ccccc2)CC1	–	–	87	–	–	–
Cc1cccc(N2CCN(Cc3nc(CC4CC4)no3)CC2)n1	–	60	–	–	–	–
COc1ccc(/C=C/C(=O)O/N=C(\N)c2ccccn2)cc1OC	–	·	80.9	–	–	?
Cc1c(C(=O)NCc2cccnc2)sc2nc(-c3ccccc3)cn12	–	–	·	–	–	66
O=C(NCCc1ccccc1)[C@H]1[C@H](CO)[C@H]2Cn3c(cccc3=O)[C@@H]1N2C(=O)C1CC1	·	·	·	·	·	–
COc1ccc(/C=C/c2nnc(NC(C)=O)s2)cc1	–	–	·	37	–	–
O=C(CN1CCCCC1)Nc1nc(-c2ccc(Cl)cc2)cs1	·	–	–	–	·	–
SMILES	A3G deaminase	PHOSPHO1 inh	MITF act	Wnt bcat act	A3A deaminase	esBAF inh
Nc1c(C(=O)NCc2cccnc2)sc(=S)n1-c1ccccc1	–	95.5	·	–	–	–
C[C@@H]1CCCCO[C@@H](CN(C)Cc2ccc3c(c2)OCO3)[C@@H](C)CN([C@H](C)CO)C(=O)c2cc(NC(=O)Nc3ccc4c(c3)OCO4)ccc2O1	·	·	·	·	·	–
FC(F)Oc1ccc(N=C2SCC3CCCCN23)cc1 (stereo not given)	–	–	94	–	–	75
N#C[C@@H]1[C@@H](c2ccc(C#Cc3ccccc3F)cc2)[C@@H](CO)N1C(=O)C1CCCCC1	·	·	·	·	·	50.9
O=C(COc1ccc2cc(Br)ccc2c1)N1CCOCC1	–	·	·	–	–	48
NS(=O)(=O)c1ccc(NC(=O)C2C3C=CC(C3)C2C(=O)O)cc1 (stereo not given)	–	60	–	–	–	–
C[C@@H]1CCCCO[C@@H](CN(C)C(=O)c2ccncc2)[C@@H](C)CN([C@H](C)CO)C(=O)c2cc(NC(=O)NC3CCCCC3)ccc2O1	·	·	·	·	·	–
CCCCCCOC(=O)c1ccc(OC(=O)c2cccnc2)cc1	–	–	–	·	–	51.7
COc1ccc(C/C(C)=N/NC(=S)Nc2ccc(Cl)cc2)cc1	–	–	–	–	–	–
CCOC(=O)C/C(=N\Nc1ncnc2ccccc12)c1ccccc1	–	–	–	–	–	43
Cc1nc(C)c(-c2ccnc(/N=C/NO)n2)s1	–	–	–	–	–	–
N#Cc1ccccc1N/C=C/C(=O)c1ccc(Cl)cc1	–	·	·	48	–	–
O=C(c1ccc(Cl)cc1)N1CCCC(C(=O)N2CCc3ccccc3C2)C1 (stereo not given)	–	60	–	–	–	–
CC(C)(C)[S@](=O)N1Cc2cc(C(=O)N3CCc4ccccc4C3)nc(-c3cccc(-c4cccnc4)c3)c2[C@@H]1CCO	·	·	·	·	·	–
CCOC(=O)/C=C/c1ccc2oc3ccccc3c(=O)c2c1	–	–	97	–	–	49
Cc1ccc(NC(=O)NC2CCN(S(=O)(=O)c3ccc(F)cc3)CC2)cc1	–	–	–	–	–	–
Cc1cc2c(cc(C(=O)OC(C(=O)NCc3ccco3)C(C)C)n2C)o1 (stereo not given)	–	66	–	–	–	–
S=c1[nH]nc(-c2ccc3ccccc3n2)n1-c1ccc2ncccc2c1	–	74	–	–	–	–
CC(C)NC(=O)N(C)C[C@H]1Oc2cc(-c3cccnc3)ccc2S(=O)(=O)N([C@H](C)CO)C[C@@H]1C	·	·	·	·	·	–
C[C@H]1CN([C@@H](C)CO)C(=O)c2cccc(NC(=O)Nc3ccccc3)c2O[C@H]1CN(C)Cc1ccc(Cl)c(Cl)c1	·	·	·	·	·	–
CSc1ncc(C(=O)O)n1-c1ccc(F)cc1	–	–	–	–	–	–
Fc1ccc(-n2c(-c3ccc4ccccc4n3)n[nH]c2=S)cc1Cl	–	–	–	–	–	·
CC(C)NC(=O)Nc1ccc2c(c1)C(=O)N([C@H](C)CO)C[C@H](C)[C@@H](CN(C)C(=O)Nc1cccc3ccccc13)OCCCC[C@@H](C)O2	·	·	·	·	·	–
NC(=O)c1ccsc1NC(=O)COC(=O)c1ccccc1F	–	·	–	–	–	–
CCOc1cc(C(=O)N=c2sccn2C)cc(Br)c1OC	–	–	–	–	–	–
SMILES	A3G deaminase	PHOSPHO1 inh	MITF act	Wnt bcat act	A3A deaminase	esBAF inh
O=C(Nc1ccccc1)Nc1nnc(Cc2ccccc2F)s1	–	–	·	–	–	–
CCO/C(C)=N/Oc1cccc(N(C)C)c1	·	·	·	–	·	–
CCn1c(=O)c(C(=O)NCc2ccccc2)c(O)c2ccccc21	–	–	–	–	–	–
C=CCn1c(-c2ccco2)n[nH]c1=S	–	–	–	·	–	–
COc1c(C(=O)Nc2ccc(Br)cn2)ccc2ccccc12	–	–	–	–	–	49
COc1ccc(NC(=O)c2cc(-c3ccco3)on2)cc1	–	–	91.7	42.3	–	·
CC(C)(C)NC(=O)NC(=O)COC(=O)Cc1c(Cl)cccc1Cl	–	–	–	–	–	·
